Source: PubChem BioAssay
Dicer processing: inhibitors of Dicer pre-microRNA processing, primary screen, biochemical, cat-ELCCA, chemiluminescence; AID 1347074, 2019; hit rate 6% among 47,000; cat-ELCCA pre-miR-21 Dicer processing; hits give high values; Endoribonuclease Dicer (Homo sapiens), Q9UPY3; z-score at 25 µM; in the data active means z-score above about 3, passing the limit was not always enough;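 further: plate controls were vehicle for no effect and no enzyme for full effect; higher signal means more uncleaved substrate so more Dicer inhibition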
Numbers without * were called inactive. This excerpt belongs to a sample that is enriched for hits.

SMILES	Dicer processing
CC1CC(=O)N(C)c2ccccc2S1(=O)=O (configuration not stated)	3.95*
O=S(=O)(Cc1ccc(Cl)cc1Cl)CC(O)Cn1ccc(C(F)(F)F)n1 (configuration not stated)	-0.54
COc1ccc(OCc2nnc(NC(=O)Nc3ccccc3F)s2)cc1	2.06
CC(C)Sc1sc(C(=O)O)c(-c2ccc(Cl)cc2)c1C#N	4.1*
Nc1ccc(O)c2c1C(=O)c1c(N)ccc(O)c1C2=O	3.23*
COc1ccc(NC(C)=O)c(NC(=S)Nc2ccc(C)cc2C)c1	73.6
O=C1NC2NC(=O)N(c3ccccc3)C2N1 (configuration not stated)	1.78
CCOC(=O)c1cnn2c(C)cc(-c3ccc(F)cc3)nc12	-0.57
CC1=CC(C)(C)Nc2ccc(OC(=O)c3ccccc3Br)cc21	3.97*
COc1cccc(-c2nc(S(=O)(=O)c3ccc(Cl)cc3)c(N3CCOCC3)o2)c1	2.42
C/C=C(\C)c1nc2c(Br)cc(Br)cc2c(=O)o1	-1.67
CSc1ccc(CN2CCN(S(=O)(=O)c3ccc4ccccc4c3)CC2)cc1	3.39*
O=C1c2cccc3c(Sc4ccccc4)ccc(c23)C(=O)N1NCCO	3.25*
COc1ccc(Cc2nnc(SCc3ccccc3Cl)o2)cc1	0.68
Clc1ccc(Sc2ccc3nnc(-c4ccccc4)n3n2)cc1	0.75
COc1ccc(COC(=O)C2=C(C)NC3=C(C(=O)CCC3)C2c2ccc(OC)c(OC)c2)cc1 (configuration not stated)	1.24
O=C(O)C1C2C=CC3(CN(c4ccccc4)C(=O)C13)O2 (configuration not stated)	1.47
Cn1nc(-c2ccc(-c3ccn(S(C)(=O)=O)n3)s2)cc1C(F)(F)F	3.97*
COC(=O)c1c(C)oc(C)c1S(=O)(=O)N(C)C	-1.21
CCn1c(SC)nc2ccccc2c1=O	0.15
NS(=O)(=O)c1ccc(Sc2ccc(Cl)cc2)c([N+](=O)[O-])c1	-0.24
O=C(O)CCCNc1nc(Cl)nc(N2CCOCC2)n1	4.72*
COc1ccc(Oc2sccc2[N+](=O)[O-])cc1	0.72
O=C(NCc1ccc(F)cc1)c1nc2c(nnn2CC2CCCO2)c(=O)[nH]1 (configuration not stated)	3.1*
CCOc1cc(C2NC(=O)c3sc(=S)n(-c4ccccc4)c3N2)ccc1OC(C)=O (configuration not stated)	1.7
SMILES	Dicer processing
Cc1ccnc(NC(=O)CCC(=O)O)c1	0.53
N#Cc1c(-c2ccc(Cl)cc2)cc(-c2ccccc2)[nH]c1=S	3.79*
Cc1nn(-c2ccccc2)c(C)c1C(=O)Oc1ccc(Cl)cc1Cl	0.09
COc1ccc(OC)c(C2SCCN2S(=O)(=O)c2ccc(C)cc2)c1 (configuration not stated)	-0.82
FC(F)(F)Oc1ccccc1NC(=S)N1CCc2c([nH]c3ccccc23)C1C(F)(F)F (configuration not stated)	-6.98
CC1(C)CC2(CC(C)(c3csc(N)n3)OC2=O)C(=O)O1 (configuration not stated)	6.06
CN1C(=O)CC(c2ccsc2)Sc2ccccc21 (configuration not stated)	0.73
O=C(Nc1ccc(N2CCOCC2)cc1)c1cncc(Br)c1	-1.86
COc1cc(C2Nc3ccccc3NC3=C2C(=O)CC(c2ccc4c(c2)OCO4)C3)ccc1OC(C)=O (configuration not stated)	1.36
O=C(Oc1ccc2c(=O)c(-c3ccccc3Cl)coc2c1)c1cccs1	0.61
O=C1CC(c2ccccc2Cl)Cc2c1cnn2-c1nc2ccccc2[nH]1 (configuration not stated)	-0.41
Cc1onc(-c2ccccc2Cl)c1C(=O)NN(C)C	0.27
COc1ccc(OC)c(CN2CCN(Cc3ccncc3)CC2)c1	13.3
Cc1ccc(-c2nc(-c3ccc(Cl)cc3)no2)c(Cl)c1	0.01
COc1ccc(OC)c(Nc2nc3nonc3nc2Nc2cccc(Br)c2)c1	1.98
N#Cc1cc([N+](=O)[O-])ccc1SCc1ccccc1	-0.82
COc1ccc(Br)c(OC)c1C(=O)NC(=O)Nc1c(C)cc(Br)cc1C	-0.4
O=C(COC(=O)c1ccccc1Nc1ccccc1F)c1ccccc1	-6.3
O=c1[nH]nnn1-c1ccc(Cl)cc1	-1.34
COc1ccc(S(=O)(=O)Nc2cc(OC)c(Cl)cc2OC)cc1	1.34
CC1=NN(c2ccccc2)C(=O)C1C(=O)c1ccc(Br)cc1 (configuration not stated)	-2.79
CCOc1ccc(C(c2c[nH]c3ccccc23)c2c[nH]c3ccccc23)cc1	3.4*
CCOC(=O)Nc1c(C(=O)OCC)[nH]c2ccc(OC)cc12	5.23*
CCOC(=O)C1=NN(c2ccccc2OC)C2C(=O)N(c3ccc(Br)cc3)C(=O)C12 (configuration not stated)	0.79
C=CCN1C(=O)C(O)(CC(=O)c2ccc(C)cc2)c2ccccc21 (configuration not stated)	-0.13
SMILES	Dicer processing
c1ccc(COc2ccccc2OCc2ccccc2)cc1	0.48
CC(C)c1nnc(NC(=O)Nc2ccccc2)s1	1.32
Cc1cc2nc(NC3=NCN(CCCN4CCOCC4)CN3)nc(C)c2cc1C	1.8
Cc1ccc(S(=O)(=O)Nc2cc(C)c(Br)cc2NS(=O)(=O)c2ccc(C)cc2)cc1	7.15
COCc1cc(C)nc(N2CCN(Cc3ccccc3)CC2)c1C#N	0.42
CC1=CCC2C(=O)N(c3ncccn3)C(=O)C2C1 (configuration not stated)	3.68*
CCOc1nc(-c2ccc(OC)cc2)ccc1-c1noc(CC)n1	1.24
CCN(CC)c1ccc(C(Nc2ccccn2)c2ccc3cccnc3c2O)cc1 (configuration not stated)	2.79
CCOC(=O)c1ccc2nc(C(F)(F)F)nc(N3CC(C)CC(C)C3)c2c1 (configuration not stated)	-1.18
Cc1ccc(N2C(=O)CSC23C(=O)Nc2ccccc23)cc1 (configuration not stated)	3.82*
O=C1c2cccc3c(N4CCOCC4)ccc(c23)C(=O)N1CCO	-0.79
CCOC(=O)C(=CNc1cc(F)ccc1F)C(=O)OCC	-1.78
N/C(=N\OC(=O)c1csnn1)c1ccc(Cl)cc1	2
COC(=O)c1cccn1-c1ccccc1[N+](=O)[O-]	0.08
Oc1ccc(Cl)c(C(c2c[nH]c3ccccc23)c2c[nH]c3ccccc23)c1	0.64
CCc1ccc2[nH]c(C(=O)NCc3cc(Cl)ccc3Cl)cc2c1	-4.11
CN(C)CCN1C(=O)C(=O)/C(=C(/O)c2ccc(S(=O)(=O)N(C)C)cc2)C1c1ccccc1F (configuration not stated)	1.2
O=C(O)CCCc1c[nH]c2ccccc12	0.68
O=C(O)c1nccnc1C(=O)NCc1csc2ccccc12	1.36
C/C(=N\NC1=NCCN1Cc1ccccc1)c1ccccc1	-0.14
O=S(=O)(NCc1ccccn1)c1cccc2ccccc12	-0.32
COc1cc(C2N(C)c3ccccc3N2C)ccc1O	0.55
